For 18 compounds, growth inhibition results are on record in PubChem BioAssay (NCI).

The panel holds about 79,000 compounds, 15% with a hit somewhere; the sample as a whole holds those more often. A number with no mark means an inactive call. Calls of active or inactive are those of the source. Rule as the data show it: active = growth inhibition above about 70%; inactive = the rest.

A short description of the first assay: NCI Yeast Anticancer Drug Screen. Data for the rad14 strain (AID 159).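 Also: 0% = growth of vehicle-treated control cultures.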 The settings on record: S. cerevisiae rad14 strain growth inhibition; at 11.0 µM; stronger effect = higher value. Summed up: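 Compound-treated yeast with a defined DNA-repair lesion; growth inhibition normalised to vehicle-treated cultures.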
For the compound `O=C(O)c1ccccc1/C=N/N=C1c2ccccc2-c2ccccc21`, the growth inhibition is 0%.

As for `O=C1CC(=O)c2ccccc21`, the growth inhibition is 5%.

On to `Nc1ncnc2c1ncn2C1OC(CO)CC1O` (stereo not drawn), for which the growth inhibition is 27%.

The same assay, now with this note: S. cerevisiae rad14 strain growth inhibition; at 33.0 µM; stronger effect = higher value.
In the case of `CS(=O)(=O)SCc1ccc([N+](=O)[O-])cc1`, the growth inhibition is 99% (active).

As for `Cc1csc(=S)n1OC(=O)NC1CCCCC1`, the growth inhibition is 99% (active).

For `CCOc1ccc(NC(=O)C2=C(C)NC(C)=C(C(=O)Nc3ccc(OCC)cc3)C2c2cccc([N+](=O)[O-])c2)cc1`, the growth inhibition is 9%.

Consider `CC(C)(C)N=C(NO)c1ccccc1`, for which the growth inhibition is 10%.

As for `CCCCC/C(=C(\C#N)C(=O)OCC)c1ccccc1`, the growth inhibition is 8%.

As to `O=C(NCCCl)Sc1ccc(Cl)cc1`, the growth inhibition was 33%.

`O=C1Nc2ccc(Br)cc2C1=Nc1ccc2c(c1)OCO2`: the growth inhibition was -21%.

For the compound `CCC(C)OC(=O)Nc1ccc(C)c(NC(=O)OC(C)CC)c1` (stereo not drawn), the growth inhibition is 6%.

As to `O=C(O)c1cc2ccc(Cl)cc2c(O)c1C1=CCCCC1`, the growth inhibition was 30%.

On to `CN(C)Cc1cc(N=Nc2ccc(Cl)cc2)ccc1OC(=O)c1ccccc1`, for which the growth inhibition is 14%.

Regarding `CN1CCN(C(=O)/C=C/C(=O)c2ccccc2)CC1`, the growth inhibition was 40%.

For `CCCC/C=C/C(C)(C(=O)OCC)C(=O)OCC`, the growth inhibition was 3%.

For the compound `Cc1nc(-c2cc3cc([N+](=O)[O-])ccc3oc2=O)cs1`, the growth inhibition is 25%.

With `Cc1nc2ccccc2nc1NNc1ccccc1`, the growth inhibition is 7%.

Regarding `CN(C)[C@@H]1C(=O)C(C(N)=O)=C(O)[C@@]2(O)C(=O)C3=C(O)c4c(O)cccc4C[C@H]3C[C@@H]12`, the growth inhibition was 98% (active).
